Activity calls are given as the source filed them. No rule for the calls is given here.

The nature of this experiment: Brca1-Bard1 BiLC signal decrease – luminescence, single concentration, counter-screen for Mdm2/MdmX interaction inhibitor project, confirmation (AID 504668). The conditions noted are these: Brca1/Bard1 bimolecular luciferase complementation counterscreen, at 8 µM, hits give high values. A general note: The purpose of a counterscreen is to sort out artefacts and off-target activity.
With `O=C(Cc1ccccc1)N/N=C/c1cc(Br)cc(Cl)c1O`, the inhibition (in general, the percentage by which the read-out fell short of the control) was 29.2% (active).

With `COc1cc2c(O)c3c(c(-c4ccc5c(c4)OCO5)c2cc1OC)C(=O)OC3`, the inhibition was 26.1% (active).

`COc1cc([N+](=O)[O-])cc(/C=N/NC(=O)c2ccc(NC(=O)c3ccc(C)cc3)cc2)c1O`: the inhibition is 33.2% (active).

For the compound `O=C(CCS(=O)(=O)c1ccc(F)cc1)Nc1nc(-c2ccncc2)cs1`, the inhibition was 34.2% (active).

On to `O=C(Nc1ccc(Cl)cc1)Nc1ccc(N2CCCC2)c(S(=O)(=O)Nc2ccccc2Cl)c1`, for which the inhibition is 24% (active).

Take `Brc1cc(Br)c2ncnc(N3CCCCC3)c2c1`: the inhibition is 27.7% (active).

Regarding `O=C(Nc1nc(-c2ccccn2)cs1)c1cccc(-n2cnnn2)c1`, the inhibition was 26.2% (active).

Take `O=C(N/N=C(\Cc1ncc[nH]1)c1ccccc1)c1ccncc1`: the inhibition is 30.3% (active).

Consider `COc1cccc(-c2sc3ccc(OC)cc3c2-c2ccc(OCCN3CCCC3)cc2)c1`, for which the inhibition is 27.8% (active).

Take `Oc1ccc(CN2CCc3ccccc3C2)c2cccnc12`: the inhibition is 24.4% (active).

As to `C=C(C(=O)Oc1ccccc1C(C)(C)C)c1ccccc1`, the inhibition was 34% (active).

Take `Cc1nc(NC(=O)/C=C/c2ccccc2)n[nH]1`: the inhibition is 32.9% (active).

Take `C=CCN=C1NN=C(c2cc(C)n(CCOC)c2C)CS1`: the inhibition is 31% (active).

Take `C/C(=N\NC(=O)c1cc2ccccc2cc1O)c1ccccn1`: the inhibition is 24.3% (active).

For the compound `CCc1ccc(S(=O)(=O)/N=C2\C=C(Nc3ccc(C(=O)O)cc3)C(=O)c3ccccc32)cc1`, the inhibition is 33.2% (active).

Regarding `O=C(/C(N=Nc1cccc([N+](=O)[O-])c1)=C(/O)c1ccc(Br)cc1)C(F)(F)F`, the inhibition is 24.9% (active).

On to `O=C(Nc1ccc(Cl)c([N+](=O)[O-])c1)C(Sc1ccccc1)c1ccccc1` (centres undefined), for which the inhibition is 24.1% (active).

For the compound `CN(Cc1ccccc1)C(=O)c1ccc(NC(=O)C2CCN(C(=O)OC(C)(C)C)CC2)cc1`, the inhibition is 31.6% (active).

In the case of `CCOC(=O)/C(=C\c1cccc(O)c1)c1nc2sc(C)c(C)c2c(=O)[nH]1`, the inhibition is 27% (active).

In the case of `Cc1nnnn1/C(=C\c1ccccc1)C(=O)OCC(=O)Nc1cccc(S(=O)(=O)N(C)C)c1`, the inhibition was 34% (active).

`COc1ccc(N/N=C/c2c(C(=O)O)ccc3ccccc23)cc1`: the inhibition is 24.1% (active).

Consider `CCOC(=O)c1c(CN(C)C)n(C)c2c(O)c(N=NC(N)=O)c3ccc(Br)cc3c12`, for which the inhibition was 27.9% (active).

Consider `O=C(Nc1nc(-c2ccccn2)cs1)c1cc(Cl)ccc1[N+](=O)[O-]`, for which the inhibition was 32.3% (active).

Consider `Cc1cccc([C@@H]2[C@@H]3C(=O)N(Cc4ccccc4)C(=O)[C@@H]3[C@]3(C)C(=O)N(c4ccc(C(F)(F)F)cc4)C(=O)N23)c1`, for which the inhibition was 33.2% (active).

Consider `N#Cc1c(-c2ccccc2)c(-c2ccccc2)nn(CC(=O)NNC(=O)Nc2ccc(Cl)c(Cl)c2)c1=O`, for which the inhibition was 35.9% (active).

Regarding `OC(c1cc(C(F)(F)F)nc2c(C(F)(F)F)cccc12)C1CCCCN1` (centres undefined), the inhibition is 35.8% (active).

Take `CCC(C)NCC(=O)Nc1ccc(-c2nc3cc(NC(=O)CNC(C)CC)ccc3o2)cc1` (centres undefined): the inhibition was 35.6% (active).

Take `CC(=O)/C(C#N)=C1\NC(=O)C(Cc2ccccc2Cl)S1` (centres undefined): the inhibition is 30.1% (active).

Turning to `COc1ccc(Cc2nnc(N/N=C/c3ccc(O)cc3)[nH]c2=O)cc1OC`, the inhibition is 24.8% (active).

Turning to `O=c1c2ccccc2nc(/C=C/c2cc(Br)ccc2O)n1CCCO`, the inhibition is 26.6% (active).

Consider `O=c1c2ccccc2nc(-c2ccc(Cl)c(Cl)c2)n1O`, for which the inhibition is 26.8% (active).

Consider `O=C(Nc1nc(-c2ccccc2)cs1)c1ccccc1NS(=O)(=O)c1ccc(F)cc1`, for which the inhibition is 25.5% (active).

Consider `COc1ccc2nc(N=Nc3ccc(O)c4ccccc34)sc2c1`, for which the inhibition was 35.3% (active).

Regarding `CC(=O)NC(c1ccc(C)cc1)c1cc([N+](=O)[O-])c2cccnc2c1O` (centres undefined), the inhibition is 25% (active).

Turning to `CCOC(=O)C1=C(C)n2c(s/c(=C/c3cccc([N+](=O)[O-])c3)c2=O)=NC1c1ccc(O)c(OC)c1` (centres undefined), the inhibition is 26.4% (active).

As to `CCS(=O)(=O)c1nnnn1-c1ccccc1S(C)(=O)=O`, the inhibition was 34.3% (active).

With `FC(F)(F)c1cccc(NC(=S)N(CCCN2CCCC2)Cc2cccn2Cc2ccc(Cl)cc2)c1`, the inhibition is 30.3% (active).

In the case of `CC[C@@]1(C(=O)OC)N[C@H](CN(C)C(=O)Nc2ccc(C(F)(F)F)cc2)[C@@H]2C(=O)N(Cc3ccccc3)C(=O)[C@@H]21`, the inhibition was 32.2% (active).

For `C=C1C(O)[C@@H]2O[C@]3(CC[C@H](/C=C/C(C)[C@@H]4CC(C)=CC5(O[C@H](C[C@@](C)(O)CO)CCC5O)O4)O3)CC[C@H]2O[C@@H]1C(O)CC(C)[C@H]1OC2(CCCCO2)CCC1C` (some centres undefined), the inhibition is 33.4% (active).

These data come from PubChem BioAssay.
